In the supplement of paper PMC10646978:
± gives the standard deviation.

system: RAW-Dual (murine macrophage reporter line); assay: IRF reporter (Lucia luciferase) activity fold change vs agonist alone; higher = enhanced IRF activity; conditions: modulator concentration 10 µM; agonist: LPS 0.1 ug/mL
How it was run: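 RAW-Dual murine macrophage reporter cells were seeded at 50 000 per well in 384-well plates and pre-incubated 1 hour at 37 °C with compound pin-transferred to 10 μM final. After 1 hour, a PRR agonist was added and cells incubated overnight. Supernatant NF-κB (SEAP, QUANTI-Blue, 620 nm absorbance) and IRF (Lucia luciferase, QUANTI-Luc, luminescence) signals were divided by the mean agonist-only control on the same plate to give fold change. Two replicate plates were averaged, with errors by propagation.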

| Compound | IRF reporter |
| --- | --- |
| COC(=O)C1C(=O)C(=CNc2ccccc2O)C(=O)CC1(C)C (centres undefined) | 1.19 ± 0.11 |
| Cc1cc(OCCCOc2cccc3cccnc23)ccc1Cl | 1.14 ± 0.18 |
| CN(C)CCOC(c1ccccc1)c1ccccc1.Cl | 1.17 ± 0.1 |
| O=C(Nc1cccnc1)c1ccc(OC2CCOCC2)nc1 | 1.05 ± 0.13 |
| CCOC(=O)C1=CC2(CC)CCCN3CCc4c(n1c1ccccc41)C32 (centres undefined) | 1.3 ± 0.13 |
| CCOC(=O)C1=C(C)NC(C)=C(C(=O)OCC)C1c1ccc(F)cc1 | 0.987 ± 0.059 |
| CC12CCC3c4ccc(O)cc4CCC3C1CC(O)C2O (centres undefined) | 1.39 ± 0.16 |
| COC(CNS(=O)(=O)c1ccccc1Cl)c1cccc(F)c1 (centres undefined) | 1.03 ± 0.055 |
| CN(C)CCC=C1c2ccccc2Sc2ccc(Cl)cc21.Cl | 1.39 ± 0.18 |
| CCCc1cc(=O)oc2cc(OCC(=O)OC)c(Cl)cc12 | 1.04 ± 0.1 |
| CCOC(=O)c1ccccc1NC(=O)CN(c1cc(Cl)ccc1OC)S(C)(=O)=O | 1.38 ± 0.2 |
| Cc1c(OCC(F)(F)F)ccnc1CS(=O)c1nc2ccccc2[nH]1 (centres undefined) | 1.11 ± 0.3 |
| COc1cc2c3cc1Oc1cc(ccc1O)OC1c4c(cc(OC)c(O)c4Oc4ccc(cc4)CC3N(C)CC2)CCN1C (centres undefined) | 1.47 ± 0.23 |
| Cc1nc(Nc2ncc(C(=O)Nc3c(C)cccc3Cl)s2)cc(N2CCN(CCO)CC2)n1.O | 0.536 ± 0.063 |
| COc1cccc(CCc2ccccc2OCC(CN(C)C)OC(=O)CCC(=O)O)c1.Cl (centres undefined) | 1.25 ± 0.31 |
| Nc1ccc(S(N)(=O)=O)cc1 | 0.933 ± 0.038 |
| N#Cc1nc(-c2ccc(COc3ccccc3)o2)oc1N1CCCCC1 | 1.53 ± 0.1 |
| O=C1OCCN1C1CCN(C(=O)C2(c3ccc(F)cc3)CC2)C1 (centres undefined) | 1.28 ± 0.3 |
| Cl.O=C1Cc2cc(CCN3CCN(c4nsc5ccccc45)CC3)c(Cl)cc2N1 | 1.24 ± 0.24 |
